Measurements reported in the supplement of paper PMC6555819.

Columns and labels:
Assay in all cases: PBM binding z-score (relative to random genomic background probes); higher = stronger binding; sequences stand for … in GC…GCGATTGACAGCGTAGAATGAAGG
[1] = system: PPARg:RXRa DBDmut IVT, anti-RXR (DBD mutation: RXRa K156A/R161A, NR concentration 270 nM, RXRa partner concentration 90 nM)
Procedure, shortened: (§1)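 Binding z-scores take random background probes as their reference. They come from custom Agilent 4×180K protein-binding microarrays incubated 1 h with ligand-free nuclear receptor dimers, with antibodies against each partner (one per run) detecting binding. Scanned fluorescence was regression-normalized.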

[2] = system: PPARg:RXRa IVT, anti-PPARg (NR concentration 270 nM, RXRa partner concentration 90 nM)
Procedure, shortened: as §1

[3] = system: PPARg DBDmut:RXRa IVT, anti-PPARg (DBD mutation: PPARg1 K132A/R137A, NR concentration 270 nM, RXRa partner concentration 90 nM)
Procedure, shortened: as §1

[4] = system: PPARg DBDmut IVT, anti-PPARg (DBD mutation: PPARg1 K132A/R137A, NR concentration 270 nM)
Procedure, shortened: as §1

[5] = system: PPARg homodimer (NR concentration 180 nM)
Procedure, shortened: as §1

[6] = system: PXR:RXRa (NR concentration 270 nM, RXRa partner concentration 90 nM)
Procedure, shortened: as §1

[7] = system: PXR homodimer (NR concentration 270 nM)
Procedure, shortened: as §1

[8] = system: RARa:RXR (NR concentration 270 nM, RXRa partner concentration 90 nM)
Procedure, shortened: as §1

[9] = system: RARa homodimer (NR concentration 270 nM)
Procedure, shortened: as §1

[10] = system: RARb:RXRa (NR concentration 270 nM, RXRa partner concentration 90 nM)
Procedure, shortened: as §1

[11] = system: RARb homodimer (NR concentration 270 nM)
Procedure, shortened: as §1

[12] = system: RARg:RXRa (NR concentration 270 nM, RXRa partner concentration 90 nM)
Procedure, shortened: as §1

[13] = system: RARg homodimer (NR concentration 270 nM)
Procedure, shortened: as §1

[14] = system: RXRa DBDmut IVT, anti-RXR (DBD mutation: RXRa K156A/R161A, NR concentration 90 nM)
Procedure, shortened: as §1

[15] = system: RXRa homodimer (NR concentration 180 nM)
Procedure, shortened: as §1

[16] = system: THRa:RXRa (NR concentration 90 nM, RXRa partner concentration 90 nM)
Procedure, shortened: as §1

[17] = system: THRa homodimer (NR concentration 90 nM)
Procedure, shortened: as §1

[18] = system: VDR homodimer (NR concentration 270 nM)
Procedure, shortened: as §1

Row | Sequence | PBM binding z-score [1] | PBM binding z-score [2] | PBM binding z-score [3] | PBM binding z-score [4] | PBM binding z-score [5] | PBM binding z-score [6] | PBM binding z-score [7] | PBM binding z-score [8] | PBM binding z-score [9] | PBM binding z-score [10] | PBM binding z-score [11] | PBM binding z-score [12] | PBM binding z-score [13] | PBM binding z-score [14] | PBM binding z-score [15] | PBM binding z-score [16] | PBM binding z-score [17] | PBM binding z-score [18]
1 | TCATATAGGTAATACGGGTGAAAGTCGGCATCTA | 3.97 | 3.5 | 0.9 | 0.874 | 0.552 | 0.662 | 0.363 | 1.01 | 1.49 | 0.495 | 0.258 | 0.35 | 0.383 | 1.33 | 0.921 | 0.697 | 0.103 | 0.0658
2 | TCATATAGGTAAATGCTTGGTGAAAGTCCGATCT | 4.12 | 2.04 | 1.15 | 1.07 | 0.653 | 0.501 | 0.156 | 0.651 | 1.11 | 0.221 | 0.222 | 0.052 | 0.0294 | 1.52 | 0.692 | 0.0324 | 0.34 | 0.414
3 | GGAACGAGGGCTAGTTGATAGCAGAGTTTGATGG | 0.122 | -0.508 | -0.313 | -0.827 | -0.214 | -0.534 | -0.283 | -0.627 | -0.525 | -0.19 | -0.317 | -0.308 | -0.0732 | 0.278 | -0.467 | -0.749 | -1.03 | -0.367
4 | TCTTGTAGATCAAGCAGGTTAAAAAAGCCTGAGT | 1.71 | 0.721 | 0.175 | 0.427 | 0.249 | 0.876 | 0.157 | 0.523 | 0.0055 | 0.189 | 0.112 | 0.141 | -0.124 | 0.493 | 0.566 | 0.589 | -0.577 | 0.272
5 | GCGACTGGGGAATCAGCAGGTTACCATAACTTAA | 0.44 | 0.213 | -0.564 | -0.355 | -0.3 | -0.375 | -0.366 | -0.13 | -0.219 | -0.211 | 0.164 | -0.241 | -0.452 | -0.352 | 0.0152 | 0.249 | -0.272 | -0.345
6 | TCGAGTAGGTTAGTCGGAGCATTCAGCCAACATA | 2.04 | 1.68 | -0.361 | -0.571 | 0.0245 | -0.452 | -0.761 | -0.167 | -0.593 | -0.208 | -0.533 | -0.461 | -0.343 | -0.252 | -0.401 | -0.658 | -0.781 | -0.514
7 | CCGACTGGGGCAGAAAAGTTACCATACCATCCGG | 1.36 | 0.746 | -1.85 | -1.61 | 0.0393 | -0.593 | -0.395 | -0.848 | 0.0243 | -0.0999 | -0.232 | -0.197 | 0.109 | -0.438 | -0.0105 | -0.43 | -0.509 | -0.39
8 | CCTTACGGGTCACGAGGTTATAGAACGACGAGCG | 4.22 | 5.47 | 0.77 | 0.157 | 2.71 | 4.54 | 0.292 | 6.07 | 0.736 | 4.73 | 4.13 | 6.4 | 5.59 | 1.18 | 7.41 | 3.8 | 1.14 | 2.22
9 | TCTTGTAGATCAACAGGAGGTTAAGACAGATCGA | 1.59 | 0.984 | 0.978 | 0.46 | -0.0911 | 0.727 | -0.273 | 0.694 | 0.154 | 0.534 | 0.499 | 0.964 | 0.323 | 0.507 | 0.916 | 0.703 | -0.723 | -0.102
10 | TCTTGTAGATTAAAGGTTAAGAAAGCCGAAGCCT | 1.85 | 2.24 | 0.866 | 0.455 | 1.17 | 1.13 | 0.203 | 2.09 | 1.4 | 1.53 | 1.05 | 1.04 | 0.588 | 0.892 | 1.99 | 1.09 | -0.228 | 0.123
11 | AGAATGAGGTTATTAAGATCAGTGAATTGCGGTC | 3.14 | 2.61 | 0.948 | 0.175 | 1.22 | 1.37 | 0.788 | 1.35 | 0.44 | 1.31 | 0.636 | 1.21 | 0.905 | 2.02 | 1.67 | 2.17 | 0.753 | 1.09
12 | TCTTGTAGATCAACAGGAGGTTGAGAAAGATCGA | 1.36 | 0.267 | 0.852 | -0.116 | -0.716 | 0.0835 | -0.557 | 0.0993 | -0.378 | -0.147 | -0.533 | 0.156 | -0.228 | 0.313 | 0.301 | -0.174 | -0.919 | -0.475
13 | TAGCCTAGGTCAGATCGGGCCACTATACGCTATA | 0.727 | 1.46 | -0.3 | -0.905 | 0.204 | 1.73 | -0.326 | 1.39 | -0.348 | 3.01 | 2.48 | 2.78 | 3.37 | -0.221 | 1.48 | 4.72 | 0.493 | 0.0583
14 | CGTCCAAGGTCAGCAGGTCAGTGGAAGCGACGTG | 2.83 | 3.58 | -0.161 | -0.183 | 2.96 | 3.57 | 0.377 | 4.3 | 0.462 | 5.23 | 5.03 | 6.2 | 6.72 | 2.48 | 4.81 | 3.96 | 2.37 | 1.6
15 | TCTATTAGTAGAAGGGCAACCGACGAGTCCGTTT | 1.9 | 0.562 | 0.63 | -0.0614 | 0.492 | 0.479 | 0.325 | 0.693 | 0.276 | 1.36 | 0.923 | 0.406 | 0.636 | 1.23 | 0.785 | -0.0492 | -0.359 | 1.18
16 | TTACTAAGGTGAAGGTCGTTGATCCCTCTGTAGA | 3.98 | 4.68 | 1.15 | 0.702 | 1.39 | 1.84 | 0.493 | 2.6 | 0.0273 | 2.58 | 1.96 | 1.85 | 1.21 | 0.794 | 2.31 | 3.16 | 1.98 | 1.11
